Rows were chosen to be rich in hits. Some 6.7% of all compounds tested hit in one or more screens of this group.
C diff growth: blocks growth of Clostridium difficile. growth activity, negative = inhibition, % at 16 µg/mL (by protocol). Clostridium difficile clinical isolate growth, OD600, 24 h; active compounds read low. 86,000 compounds, 0.25% hits;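 active means mean growth activity at or below -80% and every replicate also at or below -80%; inconclusive means mean at or below -80% but some replicate above -80%; inactive means mean growth activity above -80%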;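 further: 0% = DMSO wells and -100% = levofloxacin 16 µg/mL wells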
T cruzi growth-1: inhibitors of T. cruzi proliferation | T. cruzi beta-gal in NIH3T3, GalScreen luminescence, 90 h | AID 624255 | inhibition, % at 8.34 µM | 77,000 compounds, 5.9% hits;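 active means mean inhibition above about 93%, with at least 55% of replicates each passing it, limit read from the data, passing the limit was not always enough; inconclusive means only one of those two conditions holds; inactive means neither condition holds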
Pf Dd2 growth: inhibitors of Plasmodium falciparum Dd2 growth. activity change, % at 10 µM. P. falciparum Dd2 growth, SYBR Green, 72 h; active compounds read low. 94,000 compounds, 2.3% hits; in the data active means activity change below about -80%; inconclusive means no clear call, values can overlap the other calls
T cruzi growth-2: Trypanosoma cruzi proliferation inhibition. shares compounds with T cruzi growth-1. T. cruzi beta-gal in NIH3T3, GalScreen luminescence, 90 h. inhibition, % at 8.35 µM. 5,600 compounds, 72% hits;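 active means mean replicate inhibition above about 95% and at least 55% of replicates individually reaching it, limit read from the data; inconclusive means only one of the two criteria is met; inactive means neither criterion is met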
T cruzi growth-3: blocks T. cruzi growth in NIH3T3 host cells. T. cruzi beta-gal in NIH3T3, GalScreen luminescence, 90 h. 5,600 compounds, 21% hits. AID 651740. inhibition, % at 2.09 µM. shares compounds with T cruzi growth-1;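 active means mean inhibition above about 95%, with at least 55% of replicates also reaching it, limit read from the data; inconclusive means meets just one of the two conditions; inactive means meets neither condition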;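 further: plate controls were neutral control median for no effect and positive control median for full effect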
3T3 cytotox: NIH/3T3 (mouse) viability loss. 5,600 compounds, 14% hits. shares compounds with T cruzi growth-1. NIH/3T3 viability, CellTiter-Glo ATP luminescence, 90 h. cytotoxicity (signal decrease), % at 8.35 µM;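 active means mean signal decrease across replicates above about 35% based on untreated-well scatter, with enough replicates individually passing, limit read from the data; inconclusive means no rule stated though some were filed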;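 further: 0% = median of neutral control wells and 100% = median of positive control wells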
3T3 cytotox 2: cytotoxicity in mouse NIH/3T3 fibroblasts | shares compounds with T cruzi growth-1 | 5,600 compounds, 56% hits | NIH/3T3 viability, CellTiter-Glo ATP luminescence, 90 h | inhibition, % at 24.9 µM | AID 651744;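 active means mean loss of cell viability signal at or above a set limit, and enough replicates individually reaching it; inconclusive means meets only the mean limit or only the replicate share; inactive means meets neither condition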;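 further: 0% = median of neutral control wells and 100% = median of positive control wells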
Numbers without * were called inactive; ? = inconclusive; nt = no result given.

SMILES | C diff growth | T cruzi growth-1 | Pf Dd2 growth | T cruzi growth-2 | T cruzi growth-3 | 3T3 cytotox | 3T3 cytotox 2
CCC(=O)N[C@H]1C=C[C@H](CC(=O)NCC2CC2)O[C@@H]1CO | -0.3 | nt | -6.3 | nt | nt | nt | nt
COc1ccccc1C#Cc1ccc([C@H]2[C@@H](CO)N3CCCCN(C(=O)C4CCCC4)C[C@H]23)cc1 | 4.3 | 91.6 | -29.9 | nt | nt | nt | nt
C[C@H](CO)N1C[C@H](C)[C@@H](CN(C)Cc2ccc3c(c2)OCO3)OCCCC[C@H](C)Oc2ccc(NC(=O)Nc3ccc4c(c3)OCO4)cc2C1=O | nt | 90.8 | -24.4 | nt | nt | nt | nt
C[C@H]1CN([C@@H](C)CO)S(=O)(=O)c2ccc(C#CCN(C)C)cc2O[C@@H]1CN(C)Cc1cccnc1 | -0.9 | 103.8* | -42.1 | 110.4* | 107.6* | 8.3 | 14.8
C[C@@H]1CN([C@H](C)CO)C(=O)CCCn2nncc2CO[C@@H]1CN(C)C(=O)Nc1cccc(C(F)(F)F)c1 | 1.1 | -4.3 | 3.3 | nt | nt | nt | nt
CCCNC(=O)C[C@@H]1CC[C@@H]2[C@H](COc3ccc(NS(=O)(=O)c4ccccc4C)cc3C(=O)N2C)O1 | 13.4 | 34.9 | -0.3 | nt | nt | nt | nt
O=C(N[C@@H]1C=C[C@@H](CC(=O)N2CCCCC2)O[C@@H]1CO)c1ccccn1 | nt | 7.4 | -29.8 | nt | nt | nt | nt
CO[C@@H](CN(C)C(=O)Nc1ccc(C(F)(F)F)cc1)[C@H](C)CN(Cc1ccccc1Cl)[C@H](C)CO | nt | 58.0 | -36.2 | nt | nt | nt | nt
C[C@H](CO)N1C[C@H](C)[C@@H](CN(C)Cc2cccnc2)Oc2cc(C3=CCCCC3)ccc2S1(=O)=O | -7.4 | nt | -60.0 | nt | nt | nt | nt
Cc1ccc(S(=O)(=O)N(C)C[C@@H]2OCCCC[C@@H](C)Oc3ccc(NC(=O)CCCCCC(=O)Nc4ccccc4N)cc3C(=O)N([C@H](C)CO)C[C@@H]2C)cc1 | -2.3 | nt | nt | nt | nt | nt | nt
COc1cccc(-c2ccc3c(c2)[C@H]2[C@H](CCN2C(=O)C2CC2)[C@@H](CO)N3)c1 | 8.4 | nt | -26.3 | nt | nt | nt | nt
Cc1noc(C)c1NC(=O)Nc1ccc2c(c1)C(=O)N([C@@H](C)CO)C[C@@H](C)[C@@H](CN(C)S(=O)(=O)c1ccccc1)OCCCC[C@H](C)O2 | 5.4 | 3.5 | -54.7 | nt | nt | nt | nt
C/C=C/c1ccc([C@H]2[C@@H](CO)N3CCCCN(S(=O)(=O)c4cccc(C)c4)C[C@H]23)cc1 | 17.4 | 102.4* | -72.1 | 101.0* | 89.9 | 17.8 | 104.1*
CCNC(=O)C[C@H]1CC[C@H]2[C@@H](COc3ccc(NC(=O)Cc4ccccc4)cc3C(=O)N2C)O1 | 3.8 | 7.2 | 5.7 | nt | nt | nt | nt
C[C@@H]1CN([C@H](C)CO)C(=O)c2cc(NS(=O)(=O)c3ccc(Cl)cc3)ccc2O[C@@H](C)CCCCO[C@H]1CN(C)C(=O)Nc1ccccc1 | 0.8 | ? | -66.3 | 100.6* | 28.0 | -44.2 | -23.5
CC(C)(C)[S@@](=O)N1Cc2cc(C(=O)NCCc3ccncc3)nc(-c3cccc(-c4cccc(C#N)c4)c3)c2[C@H]1CCO | nt | 78.4 | -43.3 | nt | nt | nt | nt
COc1cccc(NC(=O)N2CC(=O)N3[C@H](CO)[C@H](c4ccc(C#CCC5CCCC5)cc4)[C@@H]3C2)c1 | 51.5 | nt | -25.9 | nt | nt | nt | nt
O=S(=O)(c1ccccc1)N1CC[C@H]2[C@H](CO)Nc3ccc(C#Cc4cccc(F)c4)cc3[C@H]21 | 45.5 | nt | -62.3 | nt | nt | nt | nt
O=C(C1CCCC1)N1C[C@@H]2N[C@H](C1)C2c1ccc(-c2cccc(F)c2)cc1 (some centres undefined) | 39.3 | nt | -65.1 | nt | nt | nt | nt
Cc1noc(C)c1S(=O)(=O)N(C)C[C@@H]1OCCCC[C@@H](C)Oc2ccc(NC(=O)C3CCCCC3)cc2C(=O)N([C@H](C)CO)C[C@@H]1C | -1.1 | 22.8 | -29.1 | nt | nt | nt | nt
C[C@@H]1CN([C@H](C)CO)C(=O)Cc2cc(NC(=O)C3CCCCC3)ccc2O[C@H]1CN(C)C(=O)Nc1ccccc1 | -7.4 | 49.8 | 17.6 | nt | nt | nt | nt
CCCC#Cc1ccc([C@H]2[C@H](CO)N3CCCCN(CC4CCOCC4)C[C@@H]23)cc1 | 5.4 | 128.7* | ? | 86.7 | 46.9 | 15.9 | 76.7*
C[C@@H]1CN([C@H](C)CO)C(=O)c2cc(C#CC3CCCC3)cnc2O[C@H]1CN(C)C(=O)Nc1ccccc1 | -5.8 | 99.2* | -29.4 | 104.0* | 42.9 | -5.8 | 2.3
COc1ccc(S(=O)(=O)N(C)C[C@H]2OCCCC[C@@H](C)Oc3ccc(NS(=O)(=O)c4ccc(F)cc4)cc3C(=O)N([C@@H](C)CO)C[C@@H]2C)cc1 | 4.2 | 104.4* | -34.2 | 102.7* | 75.9 | 10.3 | 8.4
CC(C)NC(=O)N1CCCCN2[C@H](CO)[C@@H](c3ccc(C#C[C@@H](C)O)cc3)[C@H]2C1 | 0.9 | 46.9 | 19.0 | nt | nt | nt | nt
SMILES | C diff growth | T cruzi growth-1 | Pf Dd2 growth | T cruzi growth-2 | T cruzi growth-3 | 3T3 cytotox | 3T3 cytotox 2
CC(C)C#Cc1cnc2c(c1)C(=O)N([C@@H](C)CO)C[C@@H](C)[C@H](CN(C)Cc1ccccc1)O2 | -4.2 | 1.9 | nt | nt | nt | nt | nt
CC(C)C#Cc1ccc2c(c1)O[C@H](CN(C)Cc1cccnc1)[C@@H](C)CN([C@H](C)CO)S2(=O)=O | 2.4 | 107.1* | -63.5 | 107.7* | 103.7* | -20.6 | 101.8*
CC=Cc1ccc2n(c1=O)C[C@@H]1[C@@H](CO)[C@H](C(=O)NCc3ccccc3F)N(CC)[C@H]21 (mixture of isomers) | -1.1 | 92.1 | 0.7 | nt | nt | nt | nt
CC=Cc1ccc2n(c1=O)C[C@H]1[C@H](CO)[C@@H](C(=O)NCc3ccc(F)cc3)N(C)[C@@H]21 (mixture of isomers) | 2.8 | 38.4 | 5.2 | nt | nt | nt | nt
O=S(=O)(Cc1ccccc1)N1CCCCN2[C@H](CO)[C@@H](c3ccc(-c4ccccc4)cc3)[C@H]2C1 | -1.8 | 112.3* | -26.4 | 100.9* | 33.3 | 19.7 | 105.7*
C[C@H]1CN([C@@H](C)CO)C(=O)c2cccc(NC(=O)Nc3ccccc3)c2O[C@H]1CN(C)Cc1ccc(C(=O)Nc2ccccc2N)cc1 | -1.0 | 74.2 | -73.4 | nt | nt | nt | nt
C[C@H]1CN([C@@H](C)CO)S(=O)(=O)c2ccc(-c3ccc(F)cc3)cc2O[C@H]1CN(C)C(=O)Nc1ccccc1F | 32.2 | ? | -75.7 | 110.0* | 75.7 | 55.9* | 54.8*
CC(=O)N(C)C[C@H]1Oc2cc(-c3ccc(F)cc3)ccc2S(=O)(=O)N([C@@H](C)CO)C[C@H]1C | -0.9 | 6.0 | 3.0 | nt | nt | nt | nt
CCCNC(=O)N1[C@H](CO)[C@H](c2ccc(C3=CCCC3)cc2)[C@@H]1C#N | -2.3 | 27.2 | 12.8 | nt | nt | nt | nt
C[C@@H]1CN([C@@H](C)CO)S(=O)(=O)c2ccc(C#CC3CCCC3)cc2O[C@@H]1CN(C)C(=O)Cc1ccncc1 | -0.8 | 121.9* | -32.4 | 97.2* | 78.8 | 13.2 | 62.2*
CN1c2ccc(-c3ccccc3)cc2[C@H]2[C@H](CCN2S(=O)(=O)c2ccccc2F)[C@H]1CO | 0.5 | -8.8 | -2.6 | nt | nt | nt | nt
